# TWEAK-Fn14 inh: blocks TWEAK-Fn14 interaction in a reporter cell assay; 360,000 tested, 2% active; TWEAK-stimulated Fn14 reporter cells, luciferase luminescence, 8 h; inhibition, % at 10 µM; AID 1159606; in the data active = inhibition above about 50%
# HIF-2a block: HIF-2a inhibition; 360,000 tested, 0.72% active; inhibition, % at 18.8 µM; 786-0 RCC cells HIF-2a reporter, luciferase luminescence, overnight;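 active = inhibition of the luminescence signal of 40% or more relative to plate controls, in a single-dose primary screen at 18.75 µM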
# CF NFkB inh: blocks PAF-induced NF-kB reporter in cystic fibrosis cells; 360,000 tested, 0.86% active; AID 588850; KKLEB NF-kB-GFP reporter, GFP fluorescence overnight; inhibition, % at 5 µM;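 active = at least 50% inhibition at 5 µM, scaled per plate between neutral and stimulator controls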;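 note: PAF is a Pseudomonas aeruginosa culture filtrate used as stimulus; plate controls were PAF-stimulated DMSO wells for no effect and unstimulated DMSO wells for full effect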
# hiPSC survival: enhancers of human iPSC single-cell survival; hiPSC single-cell survival, ATPlite luminescence; 100% = ROCK inhibitor wells, 0% = DMSO; survival enhancement, % at 20 µM; 360,000 tested, 0.044% active; AID 602274; in the data active = survival enhancement above about 18%;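 note: cells exposed to compounds for 16 hours before the ATP read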
# LGR2 antag: blocks bursicon-induced cAMP signaling via Drosophila LGR2. HEK293 LGR2, CRE-luciferase, bursicon-stimulated, 4 h. inhibition, % at 9.99 µM. 380,000 tested, 0.35% active;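 active = drop in luminescence signal, shown as inhibition above about 50% in the replicate tests, limit read from the data, passing the limit was not always enough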;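 note: agonist challenge used bursicon conditioned medium at about half maximal strength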
# KKLEB cytotox: counter-screen for CF NF-kB inhibitors: cytotoxicity; KKLEB CF airway cells viability, ATPlite luminescence, overnight; hits give low values; cells stimulated with P. aeruginosa culture filtrate; activity change (cytotoxicity), % at 5 µM; 360,000 tested, 0.36% active; AID 602141;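 active = corrected activity change at or below -50% at 5 µM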
# CF NFkB inh conf: confirmation of cystic fibrosis induced NF-kB inhibitors; shares compounds with CF NFkB inh; KKLEB CF airway cells, PAF-induced NF-kB-GFP fluorescence, overnight; inhibition, % at 5 µM; 1,300 tested, 64% active; AID 602472; in the data active = inhibition above about 40%;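 note: stimulus PAF is a Pseudomonas aeruginosa filtrate and not platelet activating factor; plate controls were DMSO wells with stimulus for no effect and unstimulated DMSO wells for full effect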
# Numbers without * were called inactive; · = no result given. A selection: hits, their analogues and other compounds. The true share with any hit is near 2.3%.
SMILES,TWEAK-Fn14 inh,HIF-2a block,CF NFkB inh,hiPSC survival,LGR2 antag,KKLEB cytotox,CF NFkB inh conf
c1csc(CNc2ncnc3ccc(-c4ccoc4)cc23)c1,88.2*,3.9,76.6*,-0.4,44.8,-6.9,92.2*
N=c1c(S(=O)(=O)c2ccc(Br)cc2)cc2c(=O)n3ccccc3nc2n1Cc1ccco1,46.3,12.7,82.3*,0.1,9.7,-18.2,11.5
CC(C)C#Cc1cnc2c(c1)C(=O)N([C@@H](C)CO)C[C@@H](C)[C@H](CN(C)C(=O)c1ccccn1)O2,·,·,·,·,-17.5,·,·
CCN1CCN(Cc2ccc(NC(=O)c3ccc(C)c(NC(=O)c4ccc5n[nH]nc5c4)c3)cc2C(F)(F)F)CC1,-1.8,15.0,55.2*,2.1,8.3,-10.8,69.5*
CCCN(C)C[C@@H]1Oc2cc(-c3ccccc3C)ccc2S(=O)(=O)N([C@@H](C)CO)C[C@@H]1C,·,·,·,·,-11.8,·,·
C[C@@H]1CN([C@@H](C)CO)C(=O)c2cc(NC(=O)C3CC3)ccc2O[C@@H]1CN(C)C(=O)Nc1cccc2ccccc12,·,·,·,·,19.3,·,·
Cc1c(C(=O)OC2CCCC2)[nH]c2c1C(=O)CC(c1ccco1)C2 (stereo not drawn),28.8,-46.9,50.5*,-3.3,-18.3,-31.1,82.3*
CCc1ccc([C@@H]2CC(=O)[C@@H]3CN(S(=O)(=O)c4ccccc4C)[C@H](c4ccc(Cl)cc4)C[C@@H]3N2S(=O)(=O)c2ccc(C)cc2)cc1,5.8,2.7,51.4*,-0.7,11.3,-9.9,37.9
CCCN1C[C@H](C)[C@@H](OC)CN(C)C(=O)c2cc(NS(C)(=O)=O)ccc2OC[C@H]1C,·,·,·,·,8.1,·,·
CO[C@H]1CN(C)C(=O)c2cc(NC(C)=O)ccc2OC[C@H](C)N(C(=O)Cc2cccnc2)C[C@@H]1C,·,·,·,·,7.4,·,·
CN(CC(=O)Nc1ccccc1Cl)C(=O)COC(=O)c1nc(Cl)c(Cl)c(Cl)c1Cl,86.4*,38.5,87.0*,0.9,-16.3,-41.6,-100.2
CO[C@H]1CN(C)C(=O)c2cc(NS(C)(=O)=O)ccc2OC[C@@H](C)N(Cc2ccccn2)C[C@@H]1C,·,·,·,·,-2.6,·,·
CN1C(=O)c2cc(NC(=O)Nc3ccccc3)ccc2OC[C@H]2O[C@H](CC(=O)O)CC[C@H]21,·,·,·,·,-9.1,·,·
COc1cccc(Nc2ncnc3ccc(Br)cc23)c1,62.8*,10.9,62.2*,-2.0,13.4,-14.0,86.7*
Cc1noc(C)c1NC(=O)N(C)C[C@@H]1OCCCC[C@@H](C)Oc2ccc(NC(=O)Cc3ccccc3)cc2C(=O)N([C@H](C)CO)C[C@H]1C,·,·,·,·,9.7,·,·
COc1ccccc1[C@]1(C)ON(c2ccccc2C(F)(F)F)C1=O,16.2,35.3,55.5*,4.1,36.8,-14.4,70.2*
O=C(/C=C/c1ccccc1)CCN1CCOCC1,18.9,-7.7,7.2,-1.9,-22.9,-6.6,·
COc1ccc(N(CCCN2C(=O)c3cccc4cccc(c34)C2=O)C(=O)c2ccncc2)cc1,-6.6,-76.4,50.1*,-2.5,-0.8,-24.2,45.3*
Cc1cc(C)cc(N2C(=O)CC(Sc3nnnn3-c3ccccc3)C2=O)c1 (stereo not drawn),6.8,-11.1,56.6*,4.3,14.5,-17.1,-1.4
O=C(O)c1cccc(Nc2nc3ccccc3nc2NS(=O)(=O)c2ccc(F)cc2)c1,13.4,5.3,-1.6,-0.9,0.2,12.1,·
COc1ccc(Cl)c(-c2cc(C(=O)Nc3ccc(C)c(NS(C)(=O)=O)c3)[nH]n2)c1,17.6,-15.3,-3.5,5.9,0.6,-3.0,·
CCOC(=O)c1c(C)[nH]c(C(=O)COC(=O)CCSc2ccccc2)c1C,-46.7,-203.9,-4.0,0.5,-76.9,-2.2,·
COc1ccc(NC(=O)N(C)C[C@@H]2OCCCC[C@H](C)Oc3ccc(NC(=O)CCCN(C)C)cc3C(=O)N([C@H](C)CO)C[C@@H]2C)cc1,·,·,·,·,-1.3,·,·
COc1ccc([C@]2(C(C)C)ON(c3ccccc3C(F)(F)F)C2=O)cc1,18.1,20.7,58.3*,1.9,·,-8.3,51.7*
O=C(CCc1ccccc1)N=C1SC2CS(=O)(=O)CC2N1Cc1ccccc1 (stereo not drawn),-1.3,2.3,50.2*,0.1,7.2,-9.1,22.3
SMILES,TWEAK-Fn14 inh,HIF-2a block,CF NFkB inh,hiPSC survival,LGR2 antag,KKLEB cytotox,CF NFkB inh conf
C[C@@H]1CN([C@H](C)CO)C(=O)c2cccc(NS(=O)(=O)c3ccc(F)cc3)c2O[C@H]1CN(C)S(=O)(=O)c1ccccc1,·,·,·,·,4.9,·,·
CC1CCCCN1C(=O)c1cccc(NC2=C(Cl)C(=O)N(Cc3ccccc3)C2=O)c1 (stereo not drawn),18.6,18.3,57.3*,-0.2,·,-44.0,-103.9
COc1ccc(OC)c(Nc2ncnc3ccccc23)c1,-8.1,-8.7,11.4,3.9,·,-1.8,·
COc1cc(OC)nc(Nc2nc(C(N)c3ccccc3Cl)cs2)n1 (stereo not drawn),13.2,12.1,50.0*,1.0,4.8,-36.0,8.4
COc1ccc(-c2cc(NC=O)c3ncc(-c4ccc(OC)c(OC)c4)n3c2)c(OC)c1,9.7,9.6,60.3*,-3.2,-45.8,-28.4,87.1*
CCCNC(=O)N[C@H]1C=C[C@H](CC(=O)NCCc2ccccc2)O[C@H]1CO,·,·,·,·,29.8,·,·
CO[C@@H]1CN(C)C(=O)c2cc(NC(=O)C3CCC3)ccc2OC[C@H](C)N(C)C[C@@H]1C,·,·,·,·,12.7,·,·
O=C(Nc1cc(-c2nc3ncccc3o2)ccc1Cl)c1ccc([N+](=O)[O-])o1,22.0,-46.1,80.3*,-0.4,-3.6,-22.9,-182.0
CCOc1ccc(C(C(=O)NCC2CCCO2)N(Cc2cccs2)C(=O)c2snc(C(N)=O)c2N)cc1 (stereo not drawn),25.9,4.8,72.0*,-0.1,14.1,-30.4,71.7*
COc1ccc(NC(=O)Nc2nnc(-c3ccccc3SCc3ccccc3)s2)cc1,-10.8,16.7,50.3*,1.2,·,-34.6,21.1
COc1cc(-c2csc(N3CCOCC3)n2)cc(OC)c1OC,-6.9,-0.8,5.9,-4.4,-11.0,-3.3,·
NC(=O)c1ccsc1NC(=O)c1ccc([N+](=O)[O-])o1,19.3,-22.5,59.0*,-0.5,-21.5,-28.6,-15.4
COc1cccc(N2CCN(c3c(C#N)c(C(F)(F)F)nn3C)CC2)c1,33.9,19.9,51.8*,-0.2,·,-3.9,61.2*
O=C(c1ccccc1)C1OC1C(=O)c1ccccc1 (stereo not drawn),69.9*,-55.5,56.1*,-0.7,7.3,-12.5,53.9*
ON=C1c2ccccc2-c2ccccc21,13.6,-12.0,62.3*,-0.6,3.1,3.5,52.8*
COc1ccc(C(=O)Nc2ccc3c(c2)OC[C@H](C)NC[C@H](C)[C@@H](OC)CN(C)C3=O)cc1,·,·,·,·,-3.6,·,·
CCc1ccc(Oc2nnnn2-c2ccc(C(N)=O)cc2)cc1,-17.9,-5.3,-17.4,0.8,0.4,-5.1,·
